Among the data in PubChem BioAssay (NCI) are growth values, retold here.

What all share (assay): NCI-60 one-dose screen, 48 h (100 = growth as untreated, 0 = no growth, -100 = all killed)
What all share (details): 10 µM unless noted

Test [1] has as its system SR leukemia.
The subject of test [2] is RPMI-8226 leukemia.
Test [3] deals with OVCAR-8 ovarian.
In test [4] the test system is OVCAR-5 ovarian.
Test [5] concerns OVCAR-4 ovarian.
Test [6] deals with SK-OV-3 ovarian.
Test [7] has as its system IGROV1 ovarian.
Test [8] has as its system OVCAR-3 ovarian.
The subject of test [9] is HS 578T breast.
Test [10] relates to NCI/ADR-RES ovarian.
In test [11] the test system is T-47D breast.
Test [12] concerns BT-549 breast.
Test [13] has as its system SW-620 colon.
Test [14] deals with MCF7 breast.
For test [15], the system named is HCT-116 colon.
Test [16] concerns HCC-2998 colon.
Test [17] concerns KM12 colon.
The subject of test [18] is MDA-MB-435 melanoma.

Each structure is given as a SMILES string. The panel holds about 83,000 compounds, 20% with a hit somewhere; the sample as a whole holds those more often.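 Treatment: one concentration, 48 hours, 96-well format. Scoring: percent growth, with anything below 10 considered active.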 Values without a mark were called inactive. Active and inactive are the calls of the source.

In the case of `C=C1C(=O)O[C@H]2[C@H]1CC/C(COC(=O)NCc1c[nH]c3ccc(Br)cc13)=C\CC[C@@]1(C)O[C@@H]21`, the growth in test [1] was 7.54% (active); in test [2] it was -29.2% (active); in test [3], -41.7% (active); in test [4], -20.7% (active); in [5] it was 4.97% (active); in [6], 86.9%. In addition, the growth in test [7] is -46.8% (active); in test [8], -87.5% (active); in test [9], 34.3%; in test [10], 43.5%; in test [11] it was -68% (active); in [12], -52.3% (active). In addition, the growth is -71.3% (active) in [13]; 16.6% in test [14]; -83.1% (active) in test [15]; 53.3% in test [16]; 19.5% in [17].

Turning to `O=C(Nc1ccc(Cl)cc1)c1cc(NCc2cc(O)ccc2O)ccc1O`, the growth in test [1] was 9.06% (active); in test [2], 4.92% (active); in test [3], 70.4%; in [4], 116%; in test [5] it was 80.5%; in test [6] it was 103%. The growth was 84.2% in test [7]; 48.8% in test [8]; 90% in [9]; 82.9% in [10]; 42.6% in test [11]; 35.8% in test [12]. Moreover, the growth is 103% in [18]; 65.6% in [14]; 91.3% in [15]; 102% in test [16]; 76.8% in test [17].

Take `Cc1nn(-c2ccccc2)c(Cl)c1/C=C/C(=O)c1ccc(F)cc1`: the growth in test [1] was 4.28% (active); in test [2], -15.6% (active); in [3], 86.4%; in test [4], 97.4%; in test [5], 93.1%; in test [6] it was 110%. Moreover, the growth in [7] is 104%; in [8], 102%; in [9] it was 114%; in test [10], 93.2%; in test [11], 82.5%; in test [12] it was 92.9%. Moreover, the growth in test [13] was 64.7%; in [14], 41.5%; in test [15], 51.1%; in test [16], 107%; in [17] it was 84.9%.

For `Cc1nc(N)nc(N[C@@H](C)c2nc3cccc(NCc4ccc(C(=O)NO)cc4)c3c(=O)n2-c2ccccc2)n1`, the growth in [1] was 33.3%; in [2], 17.2%; in test [3], 70.3%; in test [4], 90.5%; in test [5], 92.2%; in test [6], 86.7%. In addition, the growth in [7] is 69.5%; in test [8], 85.9%; in [9], 72.1%; in [10], 103%; in test [11], 22.3%; in test [12], 99%. Besides, the growth in test [18] is 64.7%; in [14] it was 74.9%; in test [15], 56.3%; in test [16], 98%; in test [17] it was 92.9%.

Turning to `O=S(=O)(NCCNc1nccc(-c2c(-c3cccc(F)c3)nc3sccn23)n1)c1ccc(Br)cc1`, the growth in test [1] is 31.7%; in [2] it was 58%; in [3], 45.5%; in test [4], 83.6%; in [5], 47%; in test [6] it was 77.3%. Moreover, the growth in [7] is 8.47% (active); in [8], 62.4%; in [9], 63.6%; in test [10] it was 61.8%; in [11], 30.5%; in test [12], 63.3%. The growth in test [13] was 54.8%; in test [14], 23.5%; in test [15], 33.9%; in test [16] it was 79.5%; in [17], 42.5%.

As for `O=C(c1nc2ccccc2[nH]1)C1C(c2ccc(Br)cc2)C2CC3CCCC[C@H]3N2[C@@]12C(=O)Nc1cc(Cl)ccc12` (stereo partly drawn), the growth is 31.3% in [1]; 17% in [2]; 58.5% in test [3]; 46.8% in test [4]; 34.7% in test [5]; 67.6% in [6]. The growth was 28.8% in test [7]; 34.3% in test [8]; 66.8% in test [9]; 46.7% in test [10]; 29.1% in test [11]; 71.6% in [12]. The growth was 23.7% in test [18]; 16% in [14]; 21.1% in test [15]; 39.7% in test [16]; 37.9% in test [17].

With `O=c1[nH]nc(-c2ccccc2)c2sc3ncc(-c4ccc(Br)cc4)n3c12`, the growth in test [1] is 26.1%; in [2], 12.4%; in test [3], 46.5%; in test [4] it was 90.4%; in test [5] it was 85.5%; in test [6], 70.6%. Besides, the growth is 40.4% in [7]; 0.339% (active) in [8]; 32.4% in test [9]; 98.2% in test [10]; 43.1% in test [11]; 52.1% in test [12]. Also, the growth in test [13] was 35%; in [14], 28.9%; in [15], 16.6%; in test [16] it was 89.8%; in test [17] it was 33.9%.

Regarding `CC(=O)O[C@H]1Cc2c([nH]c3ccccc23)[C@@H](c2ccc(Cl)cc2)N1C(=O)CCNC(C)(C)C`, the growth in [1] is 3.79% (active); in test [2] it was 44.2%; in test [3], 83.4%; in [4] it was 59.6%; in [5], 64.6%; in test [6], 90.5%. Also, the growth was 24.6% in [7]; 70.8% in test [8]; 62.3% in test [9]; 91.8% in test [10]; 74.3% in [11]; 53.7% in test [12]. Besides, the growth is 70% in test [18]; 34.3% in test [14]; 20.8% in test [15]; 60.3% in test [16]; 66.6% in [17].

Regarding `COC(=O)C1=C(C(=O)ON)C2C=CC1(C(Cc1ccccc1)Nc1ccccc1)O2` (stereo not drawn), the growth in [1] is 4.9% (active); in test [2] it was 11.8%; in test [3] it was 91.2%; in [4], 105%; in [5] it was 69%; in [6], 104%. Also, the growth was 75.9% in test [7]; -100% (active) in test [8]; 108% in test [9]; 94.6% in test [10]; -51.1% (active) in [11]; 106% in [12]. Further, the growth is 94.5% in [18]; 83.3% in test [14]; -73.8% (active) in test [15]; 93.6% in test [16]; 103% in test [17].
